Assay outcomes from PubChem BioAssay.
CYP2C19 act – cytochrome P450 2C19 (human) activation. activation factor at 5 µM. P33261. AID 1025. recombinant CYP2C19, luciferin-H EGE luminescence; active compounds read high; 0 = fully inhibited enzyme, 1 = untreated enzyme. 96,000 tested, under 10 active;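 active means activation factor of at least 2 at 5 µM in the primary screen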;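 further: 0 = wells with 2.5 mM tranylcypromine and 1 = vehicle-only wells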
CYP2C9 inh – inhibitors of human CYP2C9; 20% of 96,000 active; AID 777; CYP2C9 Supersomes, luciferin-H conversion, luminescence; P11712; inhibition, % at 5 µM;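 active means blocking of liver enzyme CYP2C9 beyond about 50% at 5 µM, limit read from the data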
Target sequence (P11712 whole entry, looked up): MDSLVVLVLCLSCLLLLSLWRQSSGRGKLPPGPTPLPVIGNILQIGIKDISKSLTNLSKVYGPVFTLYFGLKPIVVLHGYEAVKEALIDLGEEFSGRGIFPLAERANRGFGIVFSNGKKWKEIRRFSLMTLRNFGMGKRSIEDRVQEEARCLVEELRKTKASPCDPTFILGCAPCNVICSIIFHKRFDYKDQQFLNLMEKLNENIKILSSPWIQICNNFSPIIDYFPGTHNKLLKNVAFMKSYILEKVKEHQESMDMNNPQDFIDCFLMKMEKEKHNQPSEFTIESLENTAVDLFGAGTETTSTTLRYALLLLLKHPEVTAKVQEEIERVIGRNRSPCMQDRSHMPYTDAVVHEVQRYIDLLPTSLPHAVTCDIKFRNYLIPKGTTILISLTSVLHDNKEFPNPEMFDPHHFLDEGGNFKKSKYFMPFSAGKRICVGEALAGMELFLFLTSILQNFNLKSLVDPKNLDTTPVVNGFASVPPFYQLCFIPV
Cav32 inh – human Cav3.2 channel inhibition, primary screen | O95180 | Cav3.2-expressing cells, Fluo-4 calcium fluorescence FDSS; active compounds read low | B-score at 10 µM | 4% of 100,000 active | AID 449739;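 active means single-dose well whose peak fluorescence ratio is a statistical outlier from its plate by either plate-standardised score or position-corrected B-score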
CYP2C9 activ – increases human cytochrome P450 2C9 activity; P11712; recombinant CYP2C9, luciferin-H conversion, luminescence; active compounds read high; factor 1 = untreated enzyme, 0 = blocked; activation factor at 5 µM; 1.4% of 96,000 active;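 active means activation factor of 2 or more for CYP2C9 at a 5 µM dose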;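 further: 0 = sulfaphenazole-blocked wells and 1 = vehicle-only wells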
CYP2C19 inhib – inhibitors of human CYP2C19 | CYP2C19 Supersomes, luciferin-H EGE luminescence, 30 min | inhibition, % at 5 µM | 21% of 96,000 active | AID 778;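 active means CYP2C19 inhibition above a set limit at 5 µM in the primary screen, cut at about 50% in these data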;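 further: plate controls were negative control wells for no effect and 2.5 mM tranylcypromine positive control for full effect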
Active calls of the source: *; . = no result given. Most compounds without a hit are left out; they make up all but 27% or so of the library.

SMILES	CYP2C19 act	CYP2C9 inh	Cav32 inh	CYP2C9 activ	CYP2C19 inhib
CS(=O)(=O)N1CCN(c2ccccc2F)CC1	0.8	25	1.3	0.7	16
CCCC(=O)Nc1sc(C)c(C)c1C(=O)Nc1cccc(C)c1	0.8	10	-0.26	0.9	15
O=C(Nc1ncn[nH]1)C(F)(F)C(F)F	1.3	-34	-0.24	1.3	-31
S=C1NC[C@H](CC2CCCCC2)N1CC1CCCCC1	.	.	0.1	.	.
COc1ccc(/C=C2\CCCC3C2=NN(C(=O)COC(=O)CNC(=O)c2ccccc2)C3c2ccc(OC)cc2)cc1 (stereo not drawn)	0.8	74*	-0.85	0.3	23
CCn1c(-c2cc3ccccc3cc2O)n[nH]c1=S	0.5	26	-1.7	0.7	52*
CC(C)CCn1c(NCCc2ccccc2)nc2c1c(=O)n(C)c(=O)n2C	.	.	-1.5	.	.
COCC(C)n1c(C)cc(C(=O)COc2ccc(S(=O)(=O)N3CCOCC3)cc2Cl)c1C (stereo not drawn)	0.5	58*	-0.066	0.4	51*
COC(=O)c1cccc(NC(=O)CSc2ncn[nH]2)c1	0.4	27	0.19	0.7	57*
CCNC(=O)COn1c(SCC(=O)NCC)nc2ccccc2c1=O	0.8	16	1.2	0.8	24
CCn1c(-c2cc(Br)ccc2O)n[nH]c1=S	.	.	0.033	.	.
Cn1nc(C(=O)N2CCN(S(=O)(=O)c3ccccc3)CC2)c2ccccc2c1=O	1.1	2	-0.12	1	-6
CCCCOc1ccccc1C1NC(=O)NC(C)=C1C(=O)OCCOC (stereo not drawn)	.	.	1.8	.	.
COc1ccc(/C=N/NS(=O)(=O)c2ccc(C)cc2)cc1OC(=O)c1ccccc1	0.9	37	.	0.6	5
Oc1ccc2ccccc2c1N=Nc1ccccn1	0.8	67*	0.7	0.3	25
COc1cc(CCCN2C(N)=NC[C@@H]2Cc2ccccc2)cc(OC)c1OC	.	.	0.56	.	.
COC(=O)c1c(-c2cccc3ccccc23)csc1NC(=O)Cc1ccc(OC)c(OC)c1	0.4	87*	.	0.1	62*
O=C1CC(N(Cc2ccc3c(c2)OCO3)C(=O)Nc2ccc(F)cc2)C(=O)N1c1ccccc1 (stereo not drawn)	0.9	3	-0.95	1	13
CN(C)S(=O)(=O)N1CCN(S(=O)(=O)c2ccccc2)CC1	0.2	58*	0.87	0.4	80*
Cc1cc(NC(=O)CSc2nnc(-c3c[nH]c4ccccc34)n2-c2ccc(F)cc2)no1	.	.	-0.003	.	.
Cc1cccc(C2CC(c3ccc(Br)cc3)Nc3nc(N)nn32)c1 (stereo not drawn)	0.2	48	-0.26	0.5	77*
COc1cc2c(cc1OC)C(C)N(C(C)=O)CC2 (stereo not drawn)	.	.	0.52	.	.
CCN(CC)CCNC(=O)c1ccc(Cl)c(S(=O)(=O)Nc2ccc(Cl)cc2)c1	1.1	-11	-1.1	1.1	-8
CC(C)CNC(=O)CCCc1ccccc1	0.2	42	0.45	0.6	83*
Cc1ccc(NC(NC(=O)c2cccs2)C(Cl)(Cl)Cl)cc1 (stereo not drawn)	0.1	99*	-1.1	0	95*
SMILES	CYP2C19 act	CYP2C9 inh	Cav32 inh	CYP2C9 activ	CYP2C19 inhib
CCN(C1CCCCC1)S(=O)(=O)c1ccc(S(=O)(=O)NCCc2ccncc2)cc1	0	100*	-0.91	0	96*
COC(=O)Cc1ccc(NC(=O)c2ccc(C(C)(C)C)cc2)cc1	0.8	11	-5.2*	0.9	24
O=C(Nc1nc(-c2ccco2)c(-c2ccco2)s1)C1CC(=O)N(c2ccc3c(c2)OCCO3)C1 (stereo not drawn)	0.3	94*	-2.8	0.1	71*
COC(C[C@H]1O[C@H]1[C@@H](O)[C@H](C)OCc1ccccc1)OC	.	.	-0.56	.	.
COc1ccc(C(=O)OCCN=C2NS(=O)(=O)c3ccccc32)cc1OC	0.8	49	-0.016	0.5	19
CC(CC(=O)Nc1cc([N+](=O)[O-])ccc1Cl)c1ccccc1 (stereo not drawn)	0.5	7	-1.7	0.9	51*
CCOC(=O)c1c(C)n(OCc2ccccc2)c2ccc3nonc3c12	1	60*	-1.2	0.4	-3
C=CCn1cc(C(=O)OC)c(=O)c2cc(S(=O)(=O)N(CC)CC)ccc21	1	1	1.3	1	4
O=C(C1CCC(Cn2c(=S)[nH]c3ccccc3c2=O)CC1)N1CCOCC1 (stereo not drawn)	0.9	50	1.5	0.5	13
Cc1oc(-c2ccccc2Cl)nc1CSCC(=O)NC1CCCC1	0.9	35	-4.5*	0.6	13
N#CC1=C2SCN(c3ccccc3)CN2C(=O)CC1c1cccs1 (stereo not drawn)	0.5	83*	-0.0038	0.2	50*
CCN1C(=O)/C(=C/c2ccc(C)s2)NC1=S	0.6	59*	-0.1	0.4	38
CC(C)n1c(SC2CCOC2=O)nc2ccccc21 (stereo not drawn)	0.9	-89	-0.25	1.9	6
CCOC(=O)C1=NNC2C(=O)N(C3CCCCC3)C(=O)C12 (stereo not drawn)	0.8	8	0.83	0.9	25
COC(=O)c1ccc(-c2nc(-c3cccs3)no2)cc1	0.1	40	-0.71	0.6	91*
COc1ccc(N(C(=O)c2ccccc2OC(C)=O)C(C)C2CC2)cc1 (stereo not drawn)	0.6	32	0.16	0.7	44
c1ccc(CN2CCOCC2)cc1	1	-7	0.86	1.1	-4
Cc1cc(C)n(-c2nc3c(c(=O)[nH]c(=O)n3C)n2CC(O)COc2ccccc2C)n1 (stereo not drawn)	0.3	19	-0.026	0.8	74*
CC1(OC(=O)C2CCCC2)C(=O)C=C2C=C(c3ccsc3)N(CCc3ccccn3)C=C2C1=O (stereo not drawn)	.	.	-0.31	.	.
O=C(CSc1ncn[nH]1)Nc1c(F)cc(F)cc1Br	0.8	-2	.	1	16
CC(=O)N1CCN(c2ccc(Nc3nc(C)nc4c3oc3ccccc34)cc2)CC1	.	.	0.18	.	.
O=C(COC(=O)c1ccccn1)Nc1cc(Cl)ccc1Cl	0.8	-5	-0.026	1	20
CC12C(=O)N(Cc3ccco3)C(=O)C1C1c3ccccc3C2c2ccccc21 (stereo not drawn)	0.4	35	-0.69	0.6	57*
Cc1cc(C)n(C(=O)CN2C(=O)COc3ccccc32)n1	0.2	57*	-1.5	0.4	80*
CCOC(=O)C(C)N1N=C(/C=C/c2ccc(OC)cc2)CCC1=O (stereo not drawn)	0.8	32	0.26	0.7	19
O=S(=O)(Nc1nc2ccccc2nc1N1CCN(c2ccccc2F)CC1)c1ccc(Cl)cc1	0.7	100*	-5.7*	0	29
Cn1c2c(c(=O)n(C)c1=O)C(NC(=O)c1ccco1)(C(F)(F)F)C(=O)N2 (stereo not drawn)	1	-7	0.21	1.1	2
COc1ccc2c(=O)c3c(=O)n(Cc4ccco4)c(-c4ccccc4)nc3oc2c1	0.3	73*	-0.25	0.3	73*
O=C1CN(C(=O)OCc2ccccc2)c2ccccc2N1	0.3	43	0.33	0.6	69*
